# Data published in PubChem BioAssay (Tox21).
# A number with no mark means an inactive call. Records with an inconclusive call do not appear. Where a call stands in place of a potency, no number is given. Activity calls are given as the source filed them. Unless noted, the call rests on the fitted dose curve; in most records, active means well fitted curve in the direction sought with a large enough effect in the repeat runs; inconclusive means weak or mixed curves; inactive means no such curve, though single readings can be large; an effect the other way counts as inactive or inconclusive.
# How the values were obtained:
# [1] = qHTS assay for small molecules that induce genotoxicity in human embryonic kidney cells expressing luciferase-tagged ATAD5 (AID 651632); further: nearly all actives have a fitted effect of over 15% in size
# How it was run: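 Genotoxicity read-out via ATAD5-luciferase: HEK293T cells, 16 hr compound incubation at 37C, Amplite detection.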
# [2] = qHTS assay for small molecule agonists of the p53 signaling pathway - cell viability (AID 651633; calls by dose curve;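 further: p53RE-bla HCT reporter cells with a stable beta-lactamase p53 reporter; series mostly up to about 83 µM; nearly all actives have a fitted effect of over 30% in size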)
# How it was run: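 Viability counter-read: CellTiter-Glo luminescence (30 min, room temperature) in the same p53RE-bla plates. These plates had been exposed to compounds for 16 h at 37 C.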
# [3] = qHTS assay for small molecules that induce genotoxicity in human embryonic kidney cells expressing luciferase-tagged ATAD5 - cell viability (AID 651634; calls by dose curve; further: nearly all actives have a fitted effect of over 25% in size)
# How it was run: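 Live-cell protease activity (CellTiter-Fluor, fluorescence) indicates viability. HEK293T cells with luciferase-tagged ATAD5; 15.5 hr compound treatment at 37C.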
# [4] = qHTS assay for small molecule disruptors of the mitochondrial membrane potential - cell viability (AID 720634; calls by dose curve;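 further: human HepG2 liver cancer cells; series mostly up to about 83 µM; nearly all actives have a fitted effect of over 20% in size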)
# How it was run: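 Human hepatoma HepG2 cells were treated for 1 hr with test chemicals, then given m-MPI dye and CellTiter-Glo. Cell viability reflects luminescence proportional to cellular ATP.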
# [5] = qHTS assay to test for compound auto fluorescence at 590 nm (red) in HepG2 cells (AID 720674)
# How it was run: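 We screened compounds on adherent HepG2 cells, incubating them for an hour at 37 C in 5% CO2 before reading emission at 590 nm under 540 nm excitation; values reflect equivalence to Rose Bengal sodium fluorescence.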
# [6] = qHTS assay to test for compound auto fluorescence at 535 nm (green) in HepG2 cells (AID 720675)
# [7] = qHTS assay to test for compound auto fluorescence at 460 nm (blue) in HEK293 cells (AID 720678)
# How it was run: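 Cells were seeded and left to adhere for 4-5 hr at 37C. Compounds were then pin-transferred. After an overnight incubation at 37C under 5% CO2, intrinsic fluorescence at 405/460 nm was measured and referenced to triamterene.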
# [8] = qHTS assay to test for compound auto fluorescence at 590 nm (red) in HEK293 cells (AID 720679)
# How it was run: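 Each well held 2,000 HEK293 cells in medium containing 10% dialyzed FBS. Following 4-5 hr attachment at 37C, 23 nL test compound or DMSO was added; plates sat overnight, and red fluorescence (540/590nm) was recorded.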
# [9] = qHTS assay to test for compound auto fluorescence at 535 nm (green) in HEK293 cells (AID 720680)
# [10] = qHTS assay to test for compound auto fluorescence at 460 nm (blue) in HEK293 cell free culture (AID 720681)
# How it was run: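 Blue fluorescence (Ex 405/Em 460 nm, triamterene-equivalent) was read immediately after pin transfer of compound or DMSO into medium (DMEM, 10% FBS) without cells.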
# [11] = qHTS assay to test for compound auto fluorescence at 535 nm (green) in HEK293 cell free culture (AID 720682)
# How it was run: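 Each library compound, or DMSO control, is added by pintool to medium alone, comprising DMEM and 10% FBS. Emission at 535 nm following 485 nm excitation is quantified against fluorescein.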
# [12] = qHTS assay to test for compound auto fluorescence at 590 nm (red) in HEK293 cell free culture (AID 720683)
# How it was run: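 Red-channel autofluorescence of compounds in culture medium (DMEM, 10% FBS), no cells, measured at 540/590 nm. Rose Bengal sodium is the reference fluorophore for equivalence.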
# [13] = qHTS assay to test for compound auto fluorescence at 590 nm (red) in HepG2 cell free culture (AID 720684)
# How it was run: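 Steps: dispense MEM/10% FBS medium, no cells; pin compound or DMSO vehicle; read red channel, Ex/Em 540/590 nm. Output given as Rose Bengal sodium equivalents.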
# [14] = qHTS assay to test for compound auto fluorescence at 460 nm (blue) in HepG2 cell free culture (AID 720685)
# How it was run: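 Compound (23 nL) or DMSO pinned into cell-free MEM with 10% FBS; blue fluorescence read at 405/460 nm excitation/emission, expressed as auto-fluorescence equivalency to triamterene.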
# [15] = qHTS assay to test for compound auto fluorescence at 535 nm (green) in HepG2 cell free culture (AID 720686)
# [16] = qHTS assay to test for compound auto fluorescence at 460 nm (blue) in HepG2 cells (AID 720687)
# How it was run: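 Blue-channel autofluorescence (Ex/Em 405/460 nm, triamterene-equivalent) was measured after 1 hr compound exposure at 37 C, 5% CO2. Cells were HepG2, plated overnight at 37 C in MEM plus 10% FBS.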
# [17] = biological target: Glucocorticoid receptor (Homo sapiens) (UniProt P04150); assay: qHTS assay to identify small molecule agonists of the glucocorticoid receptor (GR) signaling pathway (AID 720691; active means well fitted activation curve with a large enough effect in the signal ratio in the repeat runs, not every such curve was filed as active; the % refers to the signal ratio; further: potency means the concentration at half of the fitted maximal effect)
# How it was run: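 Beta-lactamase reporter activity, read as fluorescence intensity, was measured in GR-bla HeLa cells exposed to compounds for 18 h at 37 C and then loaded with LiveBLAzer B/G FRET substrate for 2 h at room temperature.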
# [18] = qHTS assay for small molecule disruptors of the mitochondrial membrane potential (AID 720635)
# How it was run: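 Mitochondrial membrane potential tracked with Mito-MPS dye, red aggregates (ex 540/em 590 nm) against green monomers (ex 490/em 535 nm). Compound treatment 1 hr at 37C, dye 30 min in HepG2.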
# [19] = biological target: Glucocorticoid receptor (Homo sapiens) (UniProt P04150); assay: qHTS assay to identify small molecule antagonists of the glucocorticoid receptor (GR) signaling pathway (AID 720692; active means well fitted inhibition curve with a large enough effect in the signal ratio in the repeat runs, not every such curve was filed as active; the % refers to the signal ratio)
# How it was run: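 Fluorescence from cleaved LiveBLAzer B/G FRET substrate reports GRE-driven beta-lactamase in HeLa cells; compounds are tested against 5 nM dexamethasone (final) over 18 h at 37 C, substrate incubation 2 h at room temperature.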
# [20] = qHTS assay for small molecule agonists of the p53 signaling pathway (AID 651631; calls by dose curve; further: nearly all actives have a fitted effect of over 15% in size)
# How it was run: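 Beta-lactamase reporter activity under p53 response elements was quantified in HCT-116 cells by FRET fluorescence, following 16 h incubation with test compounds at 37 °C and 2 h substrate development at room temperature.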
# Sequence of Glucocorticoid receptor (Homo sapiens) (P04150 whole entry, looked up): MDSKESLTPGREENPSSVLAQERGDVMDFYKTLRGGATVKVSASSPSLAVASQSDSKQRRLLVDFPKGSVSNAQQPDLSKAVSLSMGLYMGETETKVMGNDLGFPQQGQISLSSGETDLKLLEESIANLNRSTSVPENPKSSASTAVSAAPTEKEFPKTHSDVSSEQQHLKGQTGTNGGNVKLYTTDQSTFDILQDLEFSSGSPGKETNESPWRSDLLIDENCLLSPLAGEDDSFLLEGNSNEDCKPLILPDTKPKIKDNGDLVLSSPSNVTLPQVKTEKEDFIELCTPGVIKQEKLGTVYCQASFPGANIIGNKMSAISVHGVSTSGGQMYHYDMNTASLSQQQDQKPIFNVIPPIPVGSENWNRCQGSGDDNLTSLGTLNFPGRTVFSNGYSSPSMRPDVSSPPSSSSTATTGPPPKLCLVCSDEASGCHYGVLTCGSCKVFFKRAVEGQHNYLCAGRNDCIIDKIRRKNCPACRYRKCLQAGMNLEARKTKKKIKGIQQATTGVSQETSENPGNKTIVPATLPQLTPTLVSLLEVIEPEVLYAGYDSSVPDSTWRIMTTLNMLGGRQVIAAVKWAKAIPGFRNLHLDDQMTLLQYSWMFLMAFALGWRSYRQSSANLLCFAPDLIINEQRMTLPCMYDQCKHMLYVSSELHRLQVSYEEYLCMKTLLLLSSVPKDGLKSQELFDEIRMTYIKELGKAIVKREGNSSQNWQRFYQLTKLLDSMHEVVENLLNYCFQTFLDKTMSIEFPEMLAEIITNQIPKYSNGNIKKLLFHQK
smiles,measurement,setting,value
C=CC(=O)NC(C)(C)C,Potency,[1],inactive
same,Potency,[2],inactive
same,Potency,[3],inactive
same,Potency,[4],inactive
same,outcome,[5],inactive
same,outcome,[6],inactive
same,Potency,[7],inactive
same,outcome,[8],inactive
same,outcome,[9],inactive
same,Potency,[10],inactive
same,outcome,[11],inactive
same,outcome,[12],inactive
same,outcome,[13],inactive
same,outcome,[14],inactive
same,outcome,[15],inactive
same,outcome,[16],inactive
same,Potency,[17],inactive
C=Cc1ccc(C=C)cc1,Potency,[1],inactive
same,Potency,[2],inactive
same,Potency,[3],inactive
same,Potency,[4],inactive
same,Potency,[18],inactive
same,outcome,[5],inactive
same,outcome,[6],inactive
same,Potency,[7],inactive
same,outcome,[8],inactive
same,outcome,[9],inactive
same,Potency,[10],inactive
same,outcome,[11],inactive
same,outcome,[12],inactive
same,outcome,[13],inactive
same,outcome,[14],inactive
same,outcome,[15],inactive
same,outcome,[16],inactive
same,Potency,[17],inactive
same,Potency,[19],inactive
Nc1ccc(-c2ccc(F)cc2)cc1,Potency,[20],inactive
same,Potency,[2],inactive
same,Potency,[3],inactive
same,Potency,[4],inactive
same,outcome,[6],inactive
same,Potency,[7],inactive
same,outcome,[8],inactive
same,outcome,[9],inactive
same,Potency,[10],inactive
same,outcome,[11],inactive
same,outcome,[12],inactive
same,outcome,[13],inactive
same,outcome,[14],inactive
same,outcome,[15],inactive
same,outcome,[16],inactive
CC1=C(C)C(=O)C(CCCCC#CCCCC#CCO)=C(C)C1=O,Potency,[1],inactive
same,Potency,[2],inactive
same,Potency,[3],inactive
same,Potency,[4],inactive
same,outcome,[5],inactive
same,outcome,[6],inactive
same,Potency,[7],inactive
same,outcome,[8],inactive
same,outcome,[9],inactive
same,Potency,[10],inactive
same,outcome,[11],inactive
same,outcome,[12],inactive
same,outcome,[13],inactive
same,outcome,[14],inactive
same,outcome,[15],inactive
same,outcome,[16],inactive
same,Potency,[17],inactive
same,Potency,[19],inactive
CC(=O)OCC(=O)[C@@]1(O)CC[C@H]2[C@@H]3CCC4=CC(=O)C=C[C@]4(C)[C@@]3(F)[C@@H](O)C[C@@]21C,Potency,[1],inactive
same,Potency,[2],inactive
same,Potency,[3],inactive
same,Potency,[4],inactive
same,"fluorescence, relative to Rose Bengal",[5],-0.399% [at 18.6 µM]
same,"fluorescence, % of fluorescein control",[6],0.0333% [at 18.6 µM]
same,"fluorescence, % of triamterene",[7],0.0056% [at 18.6 µM]
same,"fluorescence, % of fluorescent control",[8],0.478% [at 18.6 µM]
same,"fluorescence, % of fluorescein",[9],-0.0592% [at 18.6 µM]
same,"fluorescence, % of fluorescent control",[10],-0.0825% [at 18.6 µM]
same,activity change,[11],0.114% [at 18.6 µM]
same,"fluorescence, % of fluorescent control",[12],0.0194% [at 18.6 µM]
same,"fluorescence, % of Rose Bengal",[13],-0.0287% [at 18.6 µM]
same,"fluorescence, % of fluorescent control",[14],0.0112% [at 18.6 µM]
same,"fluorescence, % of fluorescein control",[15],-0.0779% [at 18.6 µM]
same,Potency,[17],12.9 nM (active)
Clc1nc2ccccc2nc1Cl,Potency,[1],inactive
same,Potency,[2],inactive
same,Potency,[3],inactive
same,Potency,[4],inactive
same,outcome,[5],inactive
same,outcome,[6],inactive
same,outcome,[8],inactive
same,outcome,[9],inactive
same,Potency,[10],inactive
same,outcome,[11],inactive
same,outcome,[12],inactive
same,outcome,[13],inactive
same,outcome,[14],inactive
same,outcome,[15],inactive
same,outcome,[16],inactive
same,Potency,[17],inactive
same,Potency,[19],inactive
NC(=O)c1cc[n+](CC2=C(C(=O)[O-])N3C(=O)[C@@H](NC(=O)Cc4cccs4)[C@H]3SC2)cc1,Potency,[1],inactive
same,Potency,[2],inactive
same,Potency,[3],inactive
same,Potency,[4],inactive
same,Potency,[18],inactive
same,"fluorescence, % of fluorescein control",[6],-0.0242% [at 18.6 µM]
same,"fluorescence, % of triamterene",[7],0.803% [at 18.6 µM]
same,"fluorescence, % of fluorescent control",[8],0.0624% [at 18.6 µM]
same,"fluorescence, % of fluorescein",[9],0.0094% [at 18.6 µM]
same,"fluorescence, % of fluorescent control",[10],0.628% [at 18.6 µM]
same,activity change,[11],0.0615% [at 18.6 µM]
same,"fluorescence, % of fluorescent control",[12],0.0033% [at 18.6 µM]
same,"fluorescence, % of Rose Bengal",[13],0.512% [at 18.6 µM]
same,"fluorescence, % of fluorescent control",[14],0.491% [at 18.6 µM]
same,"fluorescence, % of fluorescein control",[15],-0.0061% [at 18.6 µM]
same,"fluorescence, % of fluorescent control",[16],0.406% [at 18.6 µM]
